Measured values taken from PubChem BioAssay (EPA / NIEHS).
Inconclusive results are not listed. Calls of active or inactive are those of the source. The calls were made as follows: active = hit-call score of the fitted dose curve at least 0.9, where 1 is the maximum; inconclusive = response in the unintended direction; inactive = score below 0.9.

Read-out: alkyl and aryl transferase (GSTA2), GSTA2 (gene 2939)
Assay: CLD_GSTA2_48hr: CellzDirect (CLD) Gene Expression Assay for alkyl and aryl transferase (GSTA2) at 48 hours (AID 2283708);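 also: active means mRNA induction above DMSO vehicle baseline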
Protocol: CLD_48hr is a cell-based, multiplexed-readout assay that uses hepatocyte, a human liver primary cell, with measurements taken at 48 hours after chemical dosing in a 96-well plate.CLD_GSTA2_48hr is one of 16 assay component(s) measured or calculated from the CLD_48hr assay. It is designed to make measurements of mRNA induction, a form of inducible reporter, as detected with chemiluminescence signals by Quantitative Nuclease Protection Assay (qNPA) technology.Data from the assay component CLD_GSTA2_48hr was analyzed at the endpoint, CLD_GSTA2_48hr, in the positive analysis fitting direction relative to DMSO as the negative control and baseline of activity. Using a type of inducible reporter, gain-of-signal activity can be used to understand changes in the reporter gene as they relate to the gene GSTA2. Furthermore, this assay endpoint can be referred to as a primary readout. To generalize the intended target to other relatable targets, this assay endpoint is annotated to the transferase intended target family, where subfamily is alkyl and aryl transferase.
Human hepatocyte cultures were treated daily for two consecutive days with fresh dosing solutions containing appropriate concentrations of the 320 ToxCast chemicals (chemical identities were blinded to CellzDirect and other ToxCast collaborators), vehicle control (0.2% DMSO), and positive control inducers as summarized in Table 1. […] These replicate data, coupled with internal replicates designed within the blinded ToxCast chemical library, provided additional data to evaluate interindividual differences between hepatocyte preparations and their potential impact on chemical profiles.Cell morphology and integrity were evaluated using phase-contrast microscopy as an indicator of hepatocyte cell health (Tyson & Green, 1987). Cultures for each treatment group (i.e., media, vehicle [0.2% DMSO], positive control inducers [multiple concentrations], and the ToxCast chemicals [multiple concentrations]) were observed and cell morphology was assessed relative to vehicle control cultures at each harvest time point (0, 6, 24, or 48 h). […] Images were evaluated at the conclusion of the study to assess changes in cell integrity and account for the effects of chemical exposure on uncharacteristic changes in concentration-dependent gene expression profiles. The results from these determinations of apparent cytotoxicity were annotated (yes/no) alongside the corresponding qNPA data for reference.At the conclusion of each treatment period, hepatocyte cultures (96-well) were washed with 1 volume of HBSS, lysed by addition of 25 ul ArrayPlate lysis buffer (HTG, Tucson, AZ), and 70 ul/well of Denaturation Oil, denatured by incubation at 95C for 10 min, and frozen at approximately -70C until analysis by nuclease protection assay (qNPA) (Roberts et al., 2007). For qNPA analysis, cell lysates were thawed at 50C for approximately 30 min, qNPA probes were added, and samples were incubated at 95C for 10 min to begin the detection process by denaturing the target RNA, dissociating the duplexes and secondary structure hybridization. At the conclusion of the hybridization period, S1 nuclease reagent was added to each sample to digest all nonprotected nucleotides at 50C for 60-90 min. At the conclusion of the S1 nuclease digestions, all reactions were stopped by transfer of all the samples to fresh plates containing stop solution and incubated at 95C for 15 min to deactivate the enzyme, dissociate the mRNA/ DNA probe heterodimers, and hydrolyze the resulting single stranded mRNA, leaving a stoichiometric amount of single-stranded DNA nuclease protection probe, unmodified in sequence, as the only intact oligonucleotide left in the sample. Neutralization solution was subsequently applied to cooled (room temperature) plates, and samples were transferred to ArrayPlates for overnight incubations at 50Cto allow probes to be captured onto programmed locations on the ArrayPlates. […]

Compound	outcome	AC50
CCCN(CCC)C(=O)SCC	inactive	–
CCCCCCC(C)OC(=O)COc1nc(F)c(Cl)c(N)c1Cl (stereo unspecified)	inactive	–
COc1nc(C)nc(NC(=O)NS(=O)(=O)c2ccccc2OCCCl)n1	inactive	–
c1ccc(Nc2ccccc2)cc1	inactive	–
N#CSCSc1nc2ccccc2s1	inactive	–
CCCN(CCC)c1c([N+](=O)[O-])cc(C(F)(F)F)c(N)c1[N+](=O)[O-]	inactive	–
O=C(Nc1ccc([N+](=O)[O-])cc1Cl)c1cc(Cl)ccc1O	inactive	–
COc1c(Cl)ccc(Cl)c1C(=O)O	inactive	–
CCOC(=O)COc1cc(-n2ncc(C(F)(F)F)c(C)c2=O)c(F)cc1Cl	inactive	–
C#CCOC(=O)[C@@H](C)Oc1ccc(Oc2ncc(Cl)cc2F)cc1	inactive	–
CCCCC(CC)CN1C(=O)C2C3C=CC(C3)C2C1=O (stereo unspecified)	inactive	–
CCCCOC(=O)[C@@H](C)Oc1ccc(Oc2ccc(C(F)(F)F)cn2)cc1	inactive	–
CCOC(=O)C(C)Oc1ccc(Oc2nc3ccc(Cl)cc3o2)cc1 (stereo unspecified)	inactive	–
CCCCCOC(=O)COc1cc(N2C(=O)C3=C(CCCC3)C2=O)c(F)cc1Cl	inactive	–
Cc1nn(C)c(Oc2ccccc2)c1C=NOCc1ccc(C(=O)OC(C)(C)C)cc1	inactive	–
COC(=O)c1c(Cl)nn(C)c1S(=O)(=O)NC(=O)Nc1nc(OC)cc(OC)n1	inactive	–

Compound	outcome	AC50
CCCCC(CC)COC(=O)c1ccccc1C(=O)O (stereo unspecified)	inactive	–
CCNc1nc(N)nc(Cl)n1	inactive	–
CC(C)(c1ccc(O)cc1)c1ccc(O)cc1	inactive	–
CCOC(=O)[C@H](C)Oc1ccc(Oc2nc3ccc(Cl)cc3o2)cc1	inactive	–
COCCO	inactive	–
COC(=O)c1ccc(CNS(C)(=O)=O)cc1S(=O)(=O)NC(=O)Nc1nc(OC)cc(OC)n1	inactive	–
CC(C)(C)[C@@H](O)[C@@H](Cc1ccc(Cl)cc1)n1cncn1	inactive	–
CCCOC(=O)NCCCN(C)C	inactive	–
CCC(C)OC(=O)N1CCCCC1CCO (stereo unspecified)	inactive	–
CCOC(=O)NCCOc1ccc(Oc2ccccc2)cc1	inactive	–
Oc1ccc(C(c2ccc(O)cc2)C(Cl)(Cl)Cl)cc1	inactive	–
CC1(C)C(C=C(Cl)Cl)C1C(=O)OCc1cccc(Oc2ccccc2)c1 (stereo unspecified)	inactive	–
C=CCOC(Cn1ccnc1)c1ccc(Cl)cc1Cl (stereo unspecified)	–	36.7 µM (active)
CSC(=O)c1cccc2nnsc12	inactive	–
CCSC(=O)N(CC(C)C)CC(C)C	inactive	–
